Measured values published in ChEMBL document CHEMBL3988442, “University of Dundee, Small-Polar-MMV Screening Library” (2021).
Among all 53,000 compounds or so, about 900 (1.7%) showed an effect of 50% or more. For the sample, strong results were picked, then their nearest neighbours and some compounds at random.

Test system: Mycobacterium tuberculosis
Assay: Cornell - Phenotypic assay to identify agents that inhibit growth of Mycobacterium tuberculosis
Format: functional
Set-up: scale not given: direction of the effect not stated beside the values
Settings: 10 mM as filed; unlikely as a test dose

Row | SMILES | Percent Effect
1 | Cc1cc(C)n2c(CNCc3ccc(OC(F)F)cc3)cnc2n1 | -7.615%
2 | COCC(C)NC(=O)CCSc1ccc(F)cc1 (stereo not given) | -22.42%
3 | O=C(CS(=O)(=O)Cc1cc(Cl)c2c(c1)OCO2)N1CCCCCC1 | -3.371%
4 | CN1CC(=O)N(c2cccc(F)c2)CC12CCNC2 (stereo not given) | -13.58%
5 | CCOc1ccc(NC(=O)N2CCC(n3cncn3)CC2)cc1Cl | -30.56%
6 | O=C(O)C(F)(F)F.O=C(O)C(F)(F)F.c1cnc(N2CCO[C@H]3CN(Cc4ccsc4)C[C@H]32)nc1 | 5.511%
7 | Cc1cc2ccccc2n1CCC(=O)N1CCC2(CC1)CNC(=O)C2 | -9.599%
8 | Cc1nn(C)c(C)c1-c1ccc(=O)n(C(C)C(=O)NC2CC2)n1 (stereo not given) | 11.69%
9 | CCn1nc(C)c(C(=O)NCc2csc(C3CC3)n2)c1C | 69.61%
10 | Cc1cc2c(=O)n3c(nc2s1)CCN(Cc1cnn(C)c1C)CC3.Cl | -41.11%
11 | O[C@@H]1C[C@H]2CN(Cc3ccccc3Cl)[C@H](Cc3ccccc3)CN2C1 | 13.61%
12 | COc1cc(C#N)ccc1OC12CCCN(CC1)C2 (stereo not given) | 14.23%
13 | Fc1ccccc1CN1CCCN(c2ncnc3[nH]ccc23)CC1 | 14.79%
14 | Cc1c(S(=O)(=O)NCC(C)C)cnn1C | -2.001%
15 | COc1ccc(NC(=O)c2nc(C)sc2C(C)C)cn1 | 41.95%
16 | CCC(=O)N1CCCCC1c1nc(O)c2c(n1)CN(S(=O)(=O)CC)CC2 (stereo not given) | 9.253%
17 | Cc1occc(=O)c1OCC(=O)N1CCN(c2ccccc2)CC1 | 32.32%
18 | CCc1onc(C)c1C(=O)N1CCC(c2cc3ncccc3cn2)CC1 | -10.62%
19 | CC1c2cccn2CCN1C(=O)CCc1nc(-c2ccccc2)no1 (stereo not given) | 50.68%
20 | O=C(c1ccno1)N1CCn2cc(CN3CCCCC3)nc2C1 | 6.548%
21 | CN1CCC(N(CCc2ccccc2)C(=O)COCC2CCCO2)CC1 (stereo not given) | 41.94%
22 | CCCn1cc(-c2ccnc(NC3CCc4ccccc43)n2)c(C)n1 (stereo not given) | 36.22%

Row | SMILES | Percent Effect
23 | Cc1ncc2c(n1)C1(CCN(C(=O)C(C)C)CC1)OCC2.Cl | 54.97%
24 | COc1ccc(NC(=O)C2CC(=O)n3cnnc3S2)cc1 (stereo not given) | 106.3%
25 | CC1CCC(NS(=O)(=O)CC(=O)NC(C2CC2)C2CC2)CC1 (stereo not given) | -19.5%
26 | COC(=O)COn1c(SC)nc2ccccc2c1=O | 75.88%
27 | CN1CCN(c2nc(-c3cnn(C)c3)cs2)CC1 | 19.22%
28 | CNc1ncc(CN(C)C(=O)c2c[nH]nc2-c2cccc(F)c2)cn1 | 11.75%
29 | CC1CCN(C(=O)NCCc2cc(F)ccc2F)C1 (stereo not given) | 29.01%
30 | O=C(c1ncccn1)N1C[C@@H]2CC[C@H](Oc3cccc(F)c3)[C@@H]2C1 | 15.44%
31 | Cc1ccc(-n2cnnn2)cc1NCC(=O)Nc1ccccc1Cl | 6.921%
32 | O=C(O)c1cc(/C=C/c2cccc3ccccc23)ncn1 | 65.34%
33 | CCOc1ncccc1NC(=O)N1CCC(n2cncn2)CC1 | 14.59%
34 | N#CCCCOc1cccnc1NC(=O)CC1CCCCC1 | -14.31%
35 | COC(=O)C(NC(=O)COC1CCCC1)c1cc(F)ccc1F (stereo not given) | 63.8%
36 | O[C@@H]1CN(c2nc3ccccc3s2)CC[C@H]1c1ccc2c(c1)OCO2 | 18.1%
37 | Cc1nccn1-c1ccc(=O)n(CCNC(=O)Cc2ccccc2)n1 | 4.846%
38 | CC(C)Oc1cccc(C(O)CNC(=O)NCc2cccs2)c1 (stereo not given) | 7.446%
39 | Cn1cccc1CN(C(=O)CC(CC(=O)O)c1cccs1)C1CC1 (stereo not given) | 104.7%
40 | COC(=O)c1ccccc1S(=O)(=O)NC(=O)c1cccc2c1OCCO2 | -3.436%
41 | Fc1ccccc1CC1CCN(Cc2cscn2)CC1 | 30.5%
42 | CN1CCOC(CN(C(=O)CCc2cnn(C)c2)c2nccs2)C1 (stereo not given) | -11.48%
43 | Fc1ccc(CNCCn2cccn2)cc1F | -21.78%
44 | O=C(CN(CC(O)c1ccc(F)cc1)C1CC1)NC1CCOCC1 (stereo not given) | 2.353%

Row | SMILES | Percent Effect
45 | O=C(c1cnn2c(-c3ccco3)ccnc12)N1CCCCCC1 | 38.47%
46 | O=C(CSCCN1CCOCC1)N1CCCCCC1 | -6.957%
47 | Cc1ccc(S(=O)(=O)NCCc2ccoc2)s1 | 103.3%
48 | O=C(Nc1cnc(Oc2ccccc2)nc1)C1CC1 | 23.36%
49 | CC1CCN(C(=O)CN2CC(c3nc(C4CC4)no3)C2)CC1.O=C(O)C(=O)O | -25.89%
50 | COc1ccc2c(c1)OCC(CNc1cc(N)nc(SC)n1)C2 (stereo not given) | 106.6%
51 | Cc1cncc(C2CCN(Cc3cnc(C)nc3)CC2)n1 | 56.88%
52 | COc1ccc(CN2CCN(c3ncc(Cl)cn3)CC2)cc1 | 15.9%
53 | Cc1cnn(CC2CCCN2CC(=O)Nc2cc(C(C)(C)C)no2)c1 (stereo not given) | 16.98%
54 | O=C(NCC(O)c1ccsc1)c1sccc1OC(F)F (stereo not given) | 14.09%
55 | O=C1C(CS(=O)(=O)Nc2ccc(Br)cc2)=NC(=O)n2cccc21 | 17.38%
56 | COCC(=O)Nc1nccn1Cc1ccc(Br)cc1 | 26.85%
57 | Cc1ccc(C2CN(Cc3cccc4[nH]ccc34)CCO2)nc1 (stereo not given) | -22.89%
58 | CCc1nc(C2CCCN2C(=O)c2cc(Cl)c[nH]2)no1 (stereo not given) | 23.06%
59 | CCOCCCn1c(NC(=O)c2scnc2C)nc2ccccc21 | 74.98%
60 | CCCOc1ccccc1CCCNc1ncnc2oc(C)nc12 | 30.24%
61 | COCCN1C(=O)C2(CCC(C(=O)Nc3cccc(C)c3)CC2)N=C1C (stereo not given) | 23.11%
62 | CCc1cc(C(=O)N2CCC(c3cc4ncccc4cn3)CC2)no1 | -43.86%
63 | CC(C)COC(=O)N1CC(=O)N(CCCc2ccccc2)CC(O)C1 (stereo not given) | 6.947%
64 | COc1cc(C2Nc3cc(Cl)ccc3C3=NCCN32)ccc1O (stereo not given) | 80.22%
65 | CC(C)CN1C[C@H]2CCN(C(=O)NC3CCCC3)CC[C@H]2S1(=O)=O | 15.88%
